Measured values: PubChem BioAssay (Tox21)
Where “and” joins values, the source holds several entries; their conditions need not be identical. Equal values may be shown once. Records with an inconclusive call do not appear. Where a call stands in place of a potency, no number is given. More than one record can exist for a structure, and the calls need not agree. Calls of active or inactive are those of the source. Unless noted, calls come from the whole dose curve; as a rule, active = well fitted curve in the direction sought with a large enough effect in the repeat runs; inconclusive = weak or mixed curves; inactive = no such curve, though single readings can be large; an effect the other way counts as inactive or inconclusive.

Legend:
[1] = qHTS assay to identify small molecule agonists of the peroxisome proliferator-activated receptor delta (PPARd) signaling pathway - cell viability counter screen (AID 743211); note: nearly all actives have a fitted effect of over 55% in size; note: potency is the fitted concentration of half-maximal effect
Outline: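 Luminescent ATP viability assay (CellTiter-Glo, 30 min RT) in UAS-bla HEK293H cells carrying the PPAR delta reporter construct, 3000 cells/well, after a 17 h compound treatment at 37 C.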

[2] = qHTS assay to identify small molecule antagonists of the peroxisome proliferator-activated receptor delta (PPARd) signaling pathway - cell viability counter screen (AID 743213); note: nearly all actives have a fitted effect of over 50% in size; note: potency is the fitted concentration of half-maximal effect
Outline: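 PPARd-bla HEK293H cells were treated with compounds plus agonist L165041 (300 nM final) for 17 h at 37 C. Viability was then read in the same wells by CellTiter-Glo luminescence after 30 min at room temperature.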

[3] = qHTS assay to identify small molecule agonists of the farnesoid-X-receptor (FXR) signaling pathway - cell viability counter screen (AID 743218); note: nearly all actives have a fitted effect of over 45% in size
Outline: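 HEK 293T FXR-bla cells; 5 h pre-incubation, 16 h compound exposure at 37 C; LiveBLAzer substrate 2 h RT, then CellTiter-Glo 30 min RT, luminescence.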

[4] = qHTS assay to identify small molecule antagonists of the farnesoid-X-receptor (FXR) signaling pathway - cell viability counter screen (AID 743221; active = well fitted cell-killing curve with a large enough effect in the repeat runs, not every such curve was filed as active; note: nearly all actives have a fitted effect of over 50% in size; note: potency is the fitted concentration of half-maximal effect)
Outline: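 In GeneBLAzer FXR-UAS-bla HEK 293T cells stimulated with 50 uM chenodeoxycholic acid (final), compounds acted for 16 h at 37 C. Viability was assessed afterwards by CellTiter-Glo luminescence.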

[5] = qHTS assay to identify small molecule antagonists of the vitamin D receptor (VDR) signaling pathway - cell viability counter screen (AID 743225); note: nearly all actives have a fitted effect of over 50% in size; note: potency is the fitted concentration of half-maximal effect
Outline: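 Luminescent cell viability (CellTiter-Glo) in VDR-bla HEK 293T cells after 16 h compound exposure at 37C in the presence of 3 nM final 1-alpha,25-dihydroxy vitamin D3.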

[6] = qHTS assay to identify small molecule agonists of the NFkB signaling pathway - cell viability counter screen (AID 1159515; calls by dose curve; note: nearly all actives have a fitted effect of over 55% in size; note: potency is the fitted concentration of half-maximal effect)
Outline: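 Luminescence from CellTiter-Glo (30 min, room temperature) gives viability, measured in the same wells as the beta-lactamase reporter read. Cells were NFkB-bla ME-180, 2,000 per well, treated 5 hr with compounds.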

[7] = qHTS assay to identify small molecule agonists of the endoplasmic reticulum stress response signaling pathway (AID 1159516; active = well fitted activation curve with a large enough effect in the signal ratio in the repeat runs, not every such curve was filed as active; the % refers to the signal ratio)
Outline: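 Read-out is beta-lactamase cleavage of a FRET substrate (405 nm excitation; 460 and 530 nm emissions) in ESRE-bla HeLa cells after a 5 hr compound exposure at 37 C. Substrate incubation ran 2 hr at room temperature.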

[8] = qHTS assay to identify small molecule agonists of the endoplasmic reticulum stress response signaling pathway - cell viability counter screen (AID 1159517; calls by dose curve; note: nearly all actives have a fitted effect of over 50% in size; note: potency is the fitted concentration of half-maximal effect)
Outline: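 CellTiter-Glo was added to wells already read for beta-lactamase FRET, and luminescence was recorded 30 min later. Cells: ESRE-bla HeLa, 1,500 per well, compound exposure 5 hr at 37 C.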

[9] = qHTS assay to identify small molecule antagonists of the retinoid-related orphan receptor gamma (ROR-gamma) signaling pathway - cell viability counter screen (AID 1159520); note: nearly all actives have a fitted effect of over 50% in size; note: potency is the fitted concentration of half-maximal effect
Outline: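 Tet-on ROR gamma CHO cells (1,000/well) were plated 4 hr, given compounds in DMSO for 2 hr at 37 C, then induced with 1 uM final doxycycline for 16 hr. Viability was read as ATP by CellTiter-Glo luminescence after 30 min.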

[10] = biological target: Nuclear receptor ROR-gamma (Homo sapiens) (UniProt P51449); test: qHTS assay to identify small molecule antagonists of the retinoid-related orphan receptor gamma (ROR-gamma) signaling pathway (AID 1159521; note: nearly all actives have a fitted effect of over 50% in size; note: potency is the fitted concentration of half-maximal effect)
Outline: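 CHO cells expressing RORγ under a TET-on promoter, luciferase under RORE control. Dox 1 uM final, 16 h; compounds added 2 h prior. Luminescence decrease measured.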

[11] = qHTS assay to identify small molecule agonists of the AP-1 signaling pathway - cell viability counter screen (AID 1159525; calls by dose curve; note: nearly all actives have a fitted effect of over 55% in size; note: potency is the fitted concentration of half-maximal effect)
Outline: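 ME-180 AP-1-bla, 2500 cells/well, Opti-MEM + 0.5% dialyzed FBS; overnight 37 °C; cpd 15-pt titration, 5 h 37 °C; CellTiter-Glo 30 min RT; luminescence read; normalised to TOAB and DMSO controls.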

[12] = qHTS assay to identify small molecule agonists of the AP-1 signaling pathway (AID 1159526; calls by dose curve)
[13] = biological target: Retinoic acid receptor RXR-alpha (Homo sapiens) (UniProt P19793); test: qHTS assay to identify small molecule agonists of the RXR signaling pathway (AID 1159527; calls by dose curve; note: nearly all actives have a fitted effect of over 35% in size; note: potency is the fitted concentration of half-maximal effect)
Chain of Retinoic acid receptor RXR-alpha (Homo sapiens) (P19793 whole entry, looked up): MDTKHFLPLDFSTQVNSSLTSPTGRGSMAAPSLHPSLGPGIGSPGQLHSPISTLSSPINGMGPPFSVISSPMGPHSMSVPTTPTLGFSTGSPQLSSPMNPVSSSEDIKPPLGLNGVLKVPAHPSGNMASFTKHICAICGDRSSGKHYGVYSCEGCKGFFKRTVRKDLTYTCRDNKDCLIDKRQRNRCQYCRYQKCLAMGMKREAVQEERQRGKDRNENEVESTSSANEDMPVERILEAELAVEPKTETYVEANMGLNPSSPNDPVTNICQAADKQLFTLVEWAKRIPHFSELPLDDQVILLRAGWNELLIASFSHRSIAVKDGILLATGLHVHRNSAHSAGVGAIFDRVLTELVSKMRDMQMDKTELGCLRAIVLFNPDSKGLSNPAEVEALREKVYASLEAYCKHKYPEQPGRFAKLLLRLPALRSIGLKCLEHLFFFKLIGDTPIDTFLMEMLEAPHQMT
Outline: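 Beta-lactamase reporter assay, agonist format. Engineered HEK 293T line, charcoal-stripped FBS at 2%, overnight (16 hr) exposure, fluorescence at 460 and 530 nm after 405 nm excitation.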

[14] = biological target: Peroxisome proliferator-activated receptor delta (Homo sapiens) (UniProt Q03181); test: qHTS assay to identify small molecule agonists of the peroxisome proliferator-activated receptor delta (PPARd) signaling pathway (AID 743212; calls by dose curve)
Chain of Peroxisome proliferator-activated receptor delta (Homo sapiens) (Q03181 whole entry, looked up): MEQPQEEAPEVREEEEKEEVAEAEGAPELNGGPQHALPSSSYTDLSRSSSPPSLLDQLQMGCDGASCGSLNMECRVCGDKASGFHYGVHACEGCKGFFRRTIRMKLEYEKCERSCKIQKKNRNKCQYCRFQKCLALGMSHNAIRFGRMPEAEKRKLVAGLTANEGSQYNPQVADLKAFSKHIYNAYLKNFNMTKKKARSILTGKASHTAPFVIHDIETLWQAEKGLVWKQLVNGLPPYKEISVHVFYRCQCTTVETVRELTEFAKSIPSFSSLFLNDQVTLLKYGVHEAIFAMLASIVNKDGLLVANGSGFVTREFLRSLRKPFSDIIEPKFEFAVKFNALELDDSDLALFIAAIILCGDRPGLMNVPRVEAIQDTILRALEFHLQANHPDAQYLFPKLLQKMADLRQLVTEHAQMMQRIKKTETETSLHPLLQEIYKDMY
Outline: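 A PPARd-bla HEK293H line with beta-lactamase under an Upstream Activator Sequence is treated with compounds at 37 C. Substrate loading for 2 h at room temperature precedes the fluorescence measurement.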

[15] = biological target: Peroxisome proliferator-activated receptor delta (Homo sapiens) (UniProt Q03181); test: qHTS assay to identify small molecule antagonists of the peroxisome proliferator-activated receptor delta (PPARd) signaling pathway (AID 743215; active = well fitted inhibition curve with a large enough effect in the signal ratio in the repeat runs, not every such curve was filed as active; the % refers to the signal ratio;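 note: cells stimulated with agonist L165041 at 300 nM final during compound exposure; series mostly up to about 62 µM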)
Outline: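 Read-out is beta-lactamase FRET fluorescence, measured 2 h after substrate addition at room temperature. Beforehand, UAS-bla HEK293H cells carrying the PPARd reporter were exposed to compounds with L165041 at 300 nM final for 17 h at 37 C.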

[16] = biological target: Vitamin D3 receptor (Homo sapiens) (UniProt P11473); test: qHTS assay to identify small molecule agonists of the vitamin D receptor (VDR) signaling pathway (AID 743222; calls by dose curve)
Chain of Vitamin D3 receptor (Homo sapiens) (P11473 whole entry, looked up): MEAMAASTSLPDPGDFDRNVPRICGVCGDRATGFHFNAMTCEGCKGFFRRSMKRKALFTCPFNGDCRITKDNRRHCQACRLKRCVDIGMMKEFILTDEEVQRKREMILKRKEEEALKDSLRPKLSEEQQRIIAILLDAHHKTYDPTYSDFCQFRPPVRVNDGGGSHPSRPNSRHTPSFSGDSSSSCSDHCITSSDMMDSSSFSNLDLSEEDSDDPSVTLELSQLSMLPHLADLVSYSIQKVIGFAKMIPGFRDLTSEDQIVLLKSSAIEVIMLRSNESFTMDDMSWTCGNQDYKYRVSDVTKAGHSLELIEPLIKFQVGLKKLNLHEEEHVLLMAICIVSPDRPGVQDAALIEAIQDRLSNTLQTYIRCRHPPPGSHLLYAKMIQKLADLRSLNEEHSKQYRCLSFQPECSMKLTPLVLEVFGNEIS
Outline: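 VDR-bla cells, 2,000/well; 4 h preincubation 37C; cpd (DMSO) 16 h; LiveBLAzer B/G substrate 2 h RT; fluorescence intensity read.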

[17] = biological target: Vitamin D3 receptor (Homo sapiens) (UniProt P11473); test: qHTS assay to identify small molecule antagonists of the vitamin D receptor (VDR) signaling pathway (AID 743223; active = well fitted inhibition curve with a large enough effect in the signal ratio in the repeat runs, not every such curve was filed as active; the % refers to the signal ratio)
Outline: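 Agonist 1alpha,25-dihydroxyvitamin D3 (3 nM in well) was added with each compound to VDR-bla cells preincubated 4 h. Cells stood 16 h at 37C, then FRET substrate 2 h at room temperature; fluorescence intensity recorded.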

[18] = qHTS assay to identify small molecule agonists of the vitamin D receptor (VDR) signaling pathway - cell viability counter screen (AID 743224)
Outline: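 Luminescence from CellTiter-Glo, read after 30 min at room temperature, reports viability of VDR-bla cells treated with compounds for 16 h at 37C in the wells used for the beta-lactamase FRET read.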

[19] = biological target: Bile acid receptor (Homo sapiens) (UniProt Q96RI1); test: qHTS assay to identify small molecule antagonists of the farnesoid-X-receptor (FXR) signaling pathway (AID 743217; active = well fitted inhibition curve with a large enough effect in the signal ratio in the repeat runs, not every such curve was filed as active; the % refers to the signal ratio)
Chain of Bile acid receptor (Homo sapiens) (Q96RI1 whole entry, looked up): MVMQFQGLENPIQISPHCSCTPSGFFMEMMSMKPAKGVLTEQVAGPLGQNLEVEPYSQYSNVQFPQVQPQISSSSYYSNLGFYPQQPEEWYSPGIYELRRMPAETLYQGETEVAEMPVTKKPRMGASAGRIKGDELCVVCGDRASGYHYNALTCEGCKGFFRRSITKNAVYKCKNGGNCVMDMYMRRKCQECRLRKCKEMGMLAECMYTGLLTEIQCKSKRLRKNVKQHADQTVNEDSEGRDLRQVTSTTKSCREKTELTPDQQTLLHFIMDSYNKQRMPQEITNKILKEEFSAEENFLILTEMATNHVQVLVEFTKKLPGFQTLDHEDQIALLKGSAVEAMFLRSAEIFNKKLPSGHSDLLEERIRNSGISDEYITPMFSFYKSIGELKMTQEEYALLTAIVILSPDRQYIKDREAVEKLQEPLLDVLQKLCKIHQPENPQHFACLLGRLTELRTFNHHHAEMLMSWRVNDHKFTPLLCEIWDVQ
Outline: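 HEK 293T FXR-UAS-bla, 5000 cells/well; compound + CDCA 50 uM final; 16 h, 37 °C; B/G FRET substrate 2 h RT; fluorescence.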

[20] = biological target: Bile acid receptor (Homo sapiens) (UniProt Q96RI1); test: qHTS assay to identify small molecule agonists of the farnesoid-X-receptor (FXR) signaling pathway (AID 743220; active = well fitted activation curve with a large enough effect in the signal ratio in the repeat runs, not every such curve was filed as active; the % refers to the signal ratio)
Outline: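 Beta-lactamase reporter under UAS control in GeneBLAzer FXR HEK 293T cells (5000/well) measured with LiveBLAzer FRET substrate after 2 h at room temperature. Compound exposure lasted 16 h at 37C.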

| SMILES | Potency [1] | Potency [2] | Potency [3] | Potency [4] | Potency [5] | Potency [6] | outcome [7] | Potency [8] | Potency [9] | Potency [10] | Potency [11] | Potency [12] | Potency [13] | outcome [14] | outcome [15] | outcome [16] | Potency [17] | Potency [18] | Potency [19] | outcome [20] |
| --- | --- | --- | --- | --- | --- | --- | --- | --- | --- | --- | --- | --- | --- | --- | --- | --- | --- | --- | --- | --- |
| O=C(O)c1nc(Cl)ccc1Cl | inactive | inactive | inactive | inactive | inactive | inactive | inactive | inactive | inactive | inactive | inactive | inactive | inactive | – | – | – | – | – | – | – |
| O=c1[nH]c(=O)n(Cl)c(=O)n1Cl | inactive | inactive | inactive | inactive | inactive | inactive | inactive | inactive | inactive | inactive | inactive | inactive | inactive | – | – | – | – | – | – | – |
| CC[N+]1(C)CCCC1 | inactive | inactive | inactive | inactive | inactive | inactive | inactive | inactive | inactive | inactive | inactive | inactive | inactive | – | – | – | – | – | – | – |
| C1CCC(NC2CCCCC2)CC1 | inactive | inactive | – | inactive | inactive | inactive | inactive | inactive | inactive | inactive | inactive | inactive | inactive | inactive | inactive | inactive | inactive | inactive | – | – |
| O=C(O)C(Cl)(Cl)Cl | inactive | inactive | – | inactive | inactive | inactive | inactive | inactive | inactive | inactive | inactive | inactive | inactive | inactive | inactive | inactive | inactive | inactive | – | – |
| CCCC[n+]1ccccc1 | inactive | inactive | inactive | inactive | inactive | inactive | inactive | inactive | inactive | inactive | inactive | inactive | inactive | – | – | – | – | inactive | – | – |
| COP(=O)(OC)OC=C(Cl)Cl | inactive | inactive | – | inactive | inactive | inactive | inactive | inactive | inactive | inactive | inactive | inactive | inactive | inactive | inactive | – | – | – | – | – |
| Nc1ccc(Cl)cc1 | inactive | inactive | inactive | inactive | – | inactive | inactive | inactive | inactive | inactive | inactive | inactive | 8.71 µM (active) and inactive | inactive | inactive | – | – | – | – | – |
| O=C(O)C(Cl)Cl | inactive | inactive | – | inactive | inactive | inactive | inactive | inactive | inactive | inactive | inactive | inactive | inactive and 3.09 µM (active) | inactive | inactive | – | – | – | – | – |
| O=[N+]([O-])c1ccccc1O | inactive | inactive | inactive | inactive | inactive | inactive | inactive | inactive | inactive | inactive | inactive | inactive | inactive | – | – | – | – | inactive | – | – |
| Nc1ccc(-c2ccc(N)cc2)cc1 | inactive | inactive | – | inactive | inactive | inactive | inactive | inactive | inactive | inactive | inactive | inactive | inactive | – | – | inactive | inactive | – | – | – |
| Oc1cccc2cccnc12 | 414 nM (active) and 155 nM (active) and inactive | 521 nM (active) and 155 nM (active) | – | 776 nM [cytotoxic] (active) and inactive | inactive and 8.71 µM (active) | inactive and 977 nM (active) | inactive | 780 nM (active) and 155 nM (active) | 3.44 µM (active) and inactive | 774 nM (active) and 864 nM (active) and inactive | 1.23 µM (active) and inactive | inactive | inactive | – | – | inactive | inactive | – | – | – |
| OCCOc1ccccc1 | inactive | inactive | inactive | inactive | inactive | inactive | inactive | inactive | inactive | inactive | inactive | inactive | inactive | inactive | inactive | inactive | inactive | – | inactive | inactive |
| Oc1ccccc1-c1ccccc1 | inactive | inactive | – | inactive | inactive | inactive | inactive | inactive | inactive | inactive | inactive | inactive | inactive | inactive | inactive | inactive | inactive | – | – | – |
| COP(=O)(OC)C(O)C(Cl)(Cl)Cl (stereo unspecified) | inactive | inactive | inactive | inactive | inactive | inactive | inactive | inactive | inactive | inactive | inactive | inactive | inactive | inactive | inactive | inactive | – | – | – | inactive |
| CCCC[N+]1(C)CCCCC1 | inactive | inactive | – | inactive | inactive | inactive | inactive | inactive | inactive | inactive | inactive | inactive | inactive | – | – | inactive | inactive | inactive | – | – |
| CC[n+]1ccccc1 | inactive | inactive | inactive | inactive | inactive | inactive | inactive | inactive | inactive | inactive and 1.71 µM (active) | inactive | inactive | inactive | – | – | – | – | – | – | – |
